Data as given in PubChem BioAssay (EPA / NIEHS).
Records with an inconclusive call do not appear. Calls of active or inactive are those of the source. Rule for the calls, unless noted: active = hit-call score of the fitted dose curve at least 0.9, where 1 is the maximum; inactive = score below 0.9.

Experiments:
[1] = read-out: Interleukin-8 (IL8), CXCL8 (gene 3576); test: BSK_3C_IL8: BioMAP Diversity Plus: 3C Assay for Interleukin-8 (IL8) Biomarker Activity (AID 2283020); conditions: primary human endothelial cells (HUVEC); actives raise or lower the signal
Method in brief: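 Primary human umbilical vein endothelial cells were dosed for 24 h. IL-8 was quantified by ELISA and fitted bidirectionally against DMSO. Cytotoxicity was assessed in parallel cultures by SRB staining at 560 nm.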

[2] = read-out: Monokine induced gamma interferon (MIG), CXCL9 (gene 4283); test: BSK_3C_MIG: BioMAP Diversity Plus: 3C Assay for Monokine induced gamma interferon (MIG) Biomarker Activity (AID 2283021); conditions: primary human endothelial cells (HUVEC); actives raise or lower the signal
Method in brief: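 HUVEC primary endothelial cultures dosed with chemical; MIG quantified by ELISA at 24 h. Data fitted bidirectionally against DMSO control, with parallel SRB total-protein staining for cytotoxicity.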

[3] = BSK_3C_SRB: Viability Assessment in the BioMAP Diversity Plus: 3C Assay (AID 2283023); conditions: primary human endothelial cells (HUVEC);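 note: fitted both ways against DMSO so a hit may be signal rise or drop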
Method in brief: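 Cytotoxicity readout in parallel HUVEC 3C cultures: after 24 h compound exposure, cells fixed with 10% TCA, stained with 0.1% SRB and read at 560 nm. Gain or loss relative to DMSO fitted.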

[4] = read-out: Matrix Metallopeptidase 1 (MMP1), MMP1 (gene 4312); test: BSK_BE3C_MMP1: BioMAP Diversity Plus: BE3C Assay for Matrix Metallopeptidase 1 (MMP1) Biomarker Activity (AID 2283024); conditions: primary human bronchial epithelial cells; actives raise or lower the signal
Method in brief: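 Human primary bronchial epithelial cells (BE3C system) dosed for 24 h; MMP-1 quantified by ELISA. Bidirectional fit against DMSO; cytotoxicity tracked in parallel cultures by SRB total-protein staining.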

[5] = BSK_3C_Vis: BioMAP Diversity Plus: 3C Assay for Morphology Visualization (AID 2283025); conditions: primary human endothelial cells (HUVEC);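 note: fitted both ways so gain or loss versus DMSO counts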
Method in brief: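 Human umbilical vein endothelial cell morphology was inspected by light microscopy 24 h after chemical dosing; scored bidirectionally relative to DMSO.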

[6] = read-out: Pselectin, SELP (gene 6403); test: BSK_4H_Pselectin: BioMAP Diversity Plus: 4H Assay for Pselectin Biomarker Activity (AID 2283026); conditions: primary human endothelial cells (HUVEC); actives raise or lower the signal
Method in brief: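 Primary human umbilical vein endothelial cells were treated 24 h, and cell-surface P-selectin was then quantified by ELISA. Bidirectional fit versus DMSO; cytotoxicity checked in parallel cultures by SRB total-protein staining.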

[7] = BSK_4H_SRB: Viability Assessment in the BioMAP Diversity Plus: 4H Assay (AID 2283027); conditions: primary human endothelial cells (HUVEC);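 note: cells exposed to compound for 24 h before staining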
Method in brief: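 Absorbance at 560 nm of SRB-stained total protein served as the viability read-out in confluent primary human umbilical vein endothelium 24 h after chemical treatment. Curves were fitted bidirectionally against DMSO as negative control.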

[8] = BSK_BE3C_SRB: Viability Assessment in the BioMAP Diversity Plus: BE3C Assay (AID 2283028); conditions: primary human bronchial epithelial cells
Method in brief: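 Cytotoxicity read-out: SRB (0.1%) staining of TCA-fixed (10%) human lung bronchial epithelial cells, absorbance 560 nm, 24 h post-dosing. Curves fitted both directions relative to DMSO.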

[9] = read-out: Urokinase-type plasminogen activator receptor (uPAR), PLAUR (gene 5329); test: BSK_4H_uPAR: BioMAP Diversity Plus: 4H Assay for Urokinase-type plasminogen activator receptor (uPAR) Biomarker Activity (AID 2283030); conditions: primary human endothelial cells (HUVEC); actives raise or lower the signal
Method in brief: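 uPAR level read by ELISA on HUVEC cultures (BioMAP 4H) 24 h post-dosing, analyzed for gain or loss relative to DMSO. Parallel SRB staining assessed overt cytotoxicity.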

[10] = read-out: Vascular endothelial growth factor receptor 2 (Homo sapiens) (UniProt P35968); test: BSK_4H_VEGFRII: BioMAP Diversity Plus: 4H Assay for Vascular endothelial growth factor receptor 2 (VEGFR2) Biomarker Activity (AID 2283031); conditions: primary human endothelial cells (HUVEC); actives raise or lower the signal
Method in brief: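 Measured by ELISA after 24 h of compound treatment: VEGFR2 on primary human umbilical vein endothelial cells, fitted in both directions relative to DMSO. Parallel cultures received SRB staining (560 nm) for overt cytotoxicity.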

[11] = read-out: Human Leukocyte Antigen - DR isotype (HLADR), HLA-DRA (gene 3122); test: BSK_BE3C_HLADR: BioMAP Diversity Plus: BE3C Assay for Human Leukocyte Antigen - DR isotype (HLADR) Biomarker Activity (AID 2283032); conditions: primary human bronchial epithelial cells; actives raise or lower the signal
Method in brief: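 Human primary bronchial epithelial cells (BE3C system) exposed to compound for 24 hours; cell-surface HLA-DR measured by ELISA, fitted bidirectionally relative to DMSO. Total protein by SRB in parallel cultures tracked cytotoxicity.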

[12] = read-out: Vascular cell adhesion molecule 1 (VCAM1), VCAM1 (gene 7412); test: BSK_4H_VCAM1: BioMAP Diversity Plus: 4H Assay for Vascular cell adhesion molecule 1 (VCAM1) Biomarker Activity (AID 2283033); conditions: primary human endothelial cells (HUVEC); actives raise or lower the signal
Method in brief: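 Primary human umbilical vein endothelial cells, 4H stimulation system, treated for 24 h; cell-surface VCAM-1 quantified by ELISA. Bidirectional fitting against DMSO; cytotoxicity tracked by SRB total-protein staining in parallel cultures.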

[13] = read-out: Interferon-gamma inducible Protein 10 (IP10), CXCL10 (gene 3627); test: BSK_BE3C_IP10: BioMAP Diversity Plus: BE3C Assay for Interferon-gamma inducible Protein 10 (IP10) Biomarker Activity (AID 2283034); conditions: primary human bronchial epithelial cells; actives raise or lower the signal
Method in brief: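 Primary human bronchial epithelial cells, with IP-10 measured by ELISA 24 hours after chemical dosing. Bidirectional fit against DMSO; cytotoxicity checked by SRB total protein staining in parallel cultures.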

[14] = read-out: Monokine induced gamma interferon (MIG), CXCL9 (gene 4283); test: BSK_BE3C_MIG: BioMAP Diversity Plus: BE3C Assay for Monokine induced gamma interferon (MIG) Biomarker Activity (AID 2283035); conditions: primary human bronchial epithelial cells; actives raise or lower the signal;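 note: MIG protein measured by ELISA in BE3C cultures after 24 h of dosing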
Method in brief: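 MIG level was determined by ELISA after 24 h chemical treatment of primary human bronchial epithelial cells. Values were fitted bidirectionally with DMSO as the negative control and activity baseline.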

[15] = read-out: Transforming growth factor beta 1 (TGFb1), TGFB1 (gene 7040); test: BSK_BE3C_TGFb1: BioMAP Diversity Plus: BE3C Assay for Transforming growth factor beta 1 (TGFb1) Biomarker Activity (AID 2283036); conditions: primary human bronchial epithelial cells; actives raise or lower the signal
Method in brief: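 Primary human bronchial epithelial cells dosed with chemical; TGF-b1 measured by ELISA 24 h after dosing. Bidirectional curve fitting against DMSO negative control; SRB total-protein staining in parallel cultures gauged cytotoxicity.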

[16] = read-out: Plasminogen activator inhibitor-1 (PAI1), SERPINE1 (gene 5054); test: BSK_BE3C_PAI1: BioMAP Diversity Plus: BE3C Assay for Plasminogen activator inhibitor-1 (PAI1) Biomarker Activity (AID 2283037); conditions: primary human bronchial epithelial cells; actives raise or lower the signal
Method in brief: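 Primary human bronchial epithelial cells (BE3C system) exposed 24 h; PAI-1 quantified by ELISA. Parallel sulforhodamine B staining of total protein flags cytotoxicity. Bidirectional fit versus DMSO.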

[17] = read-out: urokinase plasminogen activator (uPA), PLAU (gene 5328); test: BSK_BE3C_uPA: BioMAP Diversity Plus: BE3C Assay for urokinase plasminogen activator (uPA) Biomarker Activity (AID 2283038); conditions: primary human bronchial epithelial cells; actives raise or lower the signal;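 note: uPA protein level quantified by ELISA in cell cultures; uPA read one day after compound addition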
Method in brief: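 ELISA for uPA on human primary bronchial epithelial cultures 24 h post-treatment, gain or loss against DMSO. Parallel SRB staining (0.1% after 10% TCA fixation, 560 nm) assessed overt cytotoxicity.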

[18] = read-out: Urokinase-type plasminogen activator receptor (uPAR), PLAUR (gene 5329); test: BSK_BE3C_uPAR: BioMAP Diversity Plus: BE3C Assay for Urokinase-type plasminogen activator receptor (uPAR) Biomarker Activity (AID 2283039); conditions: primary human bronchial epithelial cells; actives raise or lower the signal;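 note: uPAR protein level measured by ELISA on the cells; cells exposed to compound for one day before measurement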
Method in brief: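 Primary human bronchial epithelial cells dosed for 24 h; uPAR quantified by ELISA with bidirectional fitting against DMSO. Overt cytotoxicity assessed in parallel cultures by SRB total-protein staining (0.1% SRB, 560 nm).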

[19] = biological target: human Vitamin D Receptor (VDR), VDR (gene 7421) (UniProt P11473); test: ATG_VDR_TRANS: Attagene TRANS-FACTORIAL HepG2 Assay for human Vitamin D Receptor (VDR) (AID 2283022; active = hit-call score of the fitted dose curve at least 0.9, where 1 is the maximum)
Sequence of human Vitamin D Receptor (VDR), VDR (gene 7421) (P11473 whole entry, looked up, the tested form may be a part): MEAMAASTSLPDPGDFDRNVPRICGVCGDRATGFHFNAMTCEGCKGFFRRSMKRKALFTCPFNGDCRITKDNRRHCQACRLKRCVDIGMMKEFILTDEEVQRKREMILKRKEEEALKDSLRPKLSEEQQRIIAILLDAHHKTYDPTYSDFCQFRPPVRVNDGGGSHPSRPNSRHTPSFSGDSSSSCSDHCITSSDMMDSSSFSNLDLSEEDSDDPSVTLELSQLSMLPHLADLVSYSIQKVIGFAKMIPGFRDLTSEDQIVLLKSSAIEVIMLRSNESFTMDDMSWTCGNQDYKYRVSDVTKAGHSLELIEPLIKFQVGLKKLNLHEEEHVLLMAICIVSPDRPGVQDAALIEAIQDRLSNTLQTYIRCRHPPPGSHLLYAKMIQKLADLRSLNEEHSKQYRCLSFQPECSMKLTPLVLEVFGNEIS
Method in brief: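 Transactivation by an exogenous VDR-Gal4 chimera in transiently transfected HepG2 cells was measured as reporter transcript level 24 hours after chemical treatment. RT-PCR products were analysed by capillary electrophoresis and fitted in the positive direction relative to DMSO.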

Measured: outcome

C=CC/C=C/C/C=C/C/C=C/C
not listed: [17] | [18] | [19]
inactive: all other assays above

CS(C)(=O)=O
not listed: [13] | [19]
inactive: all other assays above

O=C(CC(=O)C(F)(F)C(F)(F)F)C(F)(F)F
not listed: [5] | [15]
inactive: all other assays above

CCO[Si](CCC(F)(F)C(F)(F)C(F)(F)C(F)(F)C(F)(F)C(F)(F)F)(OCC)OCC
not listed: [5] | [13] | [15] | [18]
inactive: all other assays above

O=C(O)C(F)(F)C(F)(F)F
not listed: [5] | [13] | [15] | [17] | [18]
inactive: all other assays above

FC(F)(F)C(F)(F)C(F)(F)C(F)(F)C(F)(F)C(F)(F)C(F)(F)Br
not listed: [5] | [15] | [17]
inactive: all other assays above
